Rows were chosen to be rich in hits. Some 21% of all compounds tested hit in one or more screens of this group.
FBPA Giardia inh = qHTS Assay for Inhibitors of Fructose-1,6-bisphosphate Aldolase from Giardia Lamblia | 0.71% of 290,000 active | AID 2451, 2010 | purified Giardia FBPA | Potency, µM (top dose mostly 59.6 µM), actives largely listed as inhibitors | A8B2U2; also: nearly all actives have a fitted effect of over 55% in size
Target sequence (A8B2U2 whole entry, looked up): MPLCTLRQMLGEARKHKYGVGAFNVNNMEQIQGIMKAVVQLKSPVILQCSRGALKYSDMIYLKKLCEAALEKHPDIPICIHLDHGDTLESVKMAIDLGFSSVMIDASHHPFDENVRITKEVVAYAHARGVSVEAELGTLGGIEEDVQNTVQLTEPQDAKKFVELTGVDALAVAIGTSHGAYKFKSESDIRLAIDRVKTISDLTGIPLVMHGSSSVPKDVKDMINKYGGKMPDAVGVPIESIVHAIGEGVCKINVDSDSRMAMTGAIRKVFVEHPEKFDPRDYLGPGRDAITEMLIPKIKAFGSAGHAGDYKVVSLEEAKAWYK
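40 nM FBPA preincubated 10 min at RT with compound (up to 57.5 uM final), then substrate plus GAPDH/TPI/NAD/arsenate coupling and diaphorase/resazurin added. Fluorescence read after 20 min at RT, 525/598 nm.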
Pf growth 96h = Primary qHTS for delayed death inhibitors of the malarial parasite plastid, 96 hour incubation | P. falciparum luciferase reporter growth, 96 h | Potency, µM (series often up to 28.7 µM), actives largely listed as inhibitors | 6.9% of 320,000 active | AID 504834, 2011
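Two parasite generations (96 h, 37 C, 5% CO2) of compound exposure in infected erythrocytes (0.05% parasitemia, 2% hematocrit). Luciferase-reporter P. falciparum; decreased luminescence indicates inhibited growth, aimed at apicoplast-acting delayed death.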
Pf growth 48h = Primary qHTS for delayed death inhibitors of the malarial parasite plastid, 48 hour incubation; P. falciparum luciferase growth in erythrocytes, 48 h; Potency, µM (series often up to 28.7 µM), hits mostly inhibitors; 5.9% of 310,000 active; AID 504832, 2011
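Luciferase-expressing parasites in RBCs, 2% Hct / 0.1% parasitemia final; RPMI 1640 + 0.5% Albumax; 37 C, 5% CO2, one generation; luminescence read-out, lower signal = inhibition.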
Cycloheximide cs = Cycloheximide Counterscreen for Small Molecule Inhibitors of Shiga Toxin; cell reporter, cycloheximide protein synthesis inhibition counterscreen; max response, %; 12% of 300,000 active; in the data active = max response mostly above about 13%, no sharp cut-off; inactive = mostly below about 14%; also: read at 38.3 µM for the half of the compounds with a filed dose
Shiga inhibitor = A qHTS for Small Molecule Inhibitors of Shiga Toxin; Vero cells, Shiga toxin protein synthesis inhibition reporter; AID 2315, 2010; 9.2% of 290,000 active; inhibition, % at 38.7 µM; in the data active = inhibition mostly above about 28%, no sharp cut-off; inactive = mostly below about 43%
NS1 function inh = qHTS Assay for Inhibitors of Influenza NS1 Protein Function. Potency, µM (top dose mostly 46.1 µM). 0.4% of 270,000 active; calls by dose curve; also: actives are rising curves; nearly all actives have a fitted effect of over 50% in size
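S. cerevisiae expressing influenza A NS1, grown in glucose, washed, then diluted 1:100 into pH 6.0 -URA galactose medium with 23 nl compound. Growth recovery read as OD600; NS1-free strain serves as control.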
Hits are given with their value; i = inactive; ? = inconclusive; nt = not tested or not shown; [ ] = remark or other dose. Unless noted, calls follow the shape of the dose curve; as a rule, active = well fitted curve in the direction sought with a large enough effect; inconclusive = small, poorly fitted or top-dose-only effect, or another doubt; inactive = no such curve, though single readings can be large; an effect the other way counts as inactive or inconclusive.

SMILES	FBPA Giardia inh	Pf growth 96h	Pf growth 48h	Cycloheximide cs	Shiga inhibitor	NS1 function inh
CC(C(=O)Nc1ccccc1Br)N1c2cccc3cccc(c23)S1(=O)=O (stereo not given)	nt	i	?	i	i	i
Cc1cc(C)n2nc(CCCO)nc2n1	i	i	i	i	i	i
CCOc1nc(C)ccc1-c1noc(-c2ccccn2)n1	i	i	i	26	i	i
COc1ccc(CCNC(=O)c2cc(C(C)C)on2)cc1OC	i	i	i	i	i	i
CCOc1ccc(N/C(SCc2cccc([N+](=O)[O-])c2)=C(/C#N)C(N)=O)cc1	i	i	?	i	i	nt
COc1ccc(OCC#CCN2CC(C)OC(C)C2)cc1 (stereo not given)	?	?	i[5.75 µM]	i	i	nt
Cn1c(SCC(=O)c2ccccc2)nnc1-c1ccco1	i	14.7µM	i	41.4	62.6	i
CC(=O)c1ccc2c(c1)c(C#N)c1ccccc1[n+]2[O-]	i	i	i	i	i	i
Cc1ccc(C(=O)C2Oc3ccccc3C3CC(c4ccc(C)cc4)=NN23)cc1 (stereo not given)	i	i	?	53.4	59.7	i
CCC(C)(C)NC(=O)CCCSc1nc2ccccc2s1	i	i	i	60.6	118.1	nt
Cc1ccc(C)c(-c2nnc(NC(=O)C3=COCCO3)o2)c1	nt	i	i	nt	nt	nt
COC(=O)C1=C(c2ccc3ccccc3c2)C[C@@H]2CC[C@H]1N2C(=O)N1CCC(C)CC1	nt	?	9.28µM	nt	nt	nt
CCS(=O)(=O)N1CCC(C(=O)Nc2ccc(C(C)=O)cc2)CC1	i	i	?	i	i	?
C/C(CC(=O)Nc1ccc([N+](=O)[O-])cc1)=N/NC(=O)C1C2CCCCC21 (stereo not given)	i	i	i	19	i	i
COc1cc(OC)cc(C(=O)NC(=S)Nc2cc3oc4ccccc4c3cc2OC)c1	i	i	i	i	i	i
COc1ccc(CN2CC(=O)N(c3ccc(C)cc3)C2=S)cc1OC	i	i	?	i	i	i
COc1ccc(N2CC(C)Cn3c2nc2c3c(=O)n(Cc3ccc(C)cc3)c(=O)n2C)c(OC)c1 (stereo not given)	i	?	4.65µM	i	i	nt
Cc1cccc(OCc2nc(C#N)c(NCCN(C)C)o2)c1	i	?	i	i	i	i
CCc1ccc(NC(=O)Cn2nnc(C(=O)NCc3ccco3)c2N)cc1	i	?	i	i	i	i
COc1ccc(Cc2nc3ccc(C(=O)NCC(C)(C)OC)cc3o2)cc1	i	i	i	34.0	96.0	i
Cc1ccc(CN(C(=O)c2csnn2)C(C(=O)NC2CCCC2)c2cccnc2)cc1 (stereo not given)	i	i	i	i	i	i
COc1ccc(C2=NOC(C(=O)NCc3cccnc3)C2)cc1 (stereo not given)	i	?	i	i	i	i
Cn1c(CCN2CCCCC2)nc2cc(NC(=O)Nc3ccccc3)ccc21	i	i	?	i	i	i
COc1ccc(-n2ncc(S(=O)(=O)c3ccccc3)c2-c2ccc(Cl)cc2)cc1	i	?	12µM	i	i	i
CCOc1ccc(S(=O)(=O)Nc2ccc(C(=O)NCC3(N4CCCCC4)CCCCC3)cc2)cc1	nt	1.2µM	3.3µM	nt	nt	nt
SMILES	FBPA Giardia inh	Pf growth 96h	Pf growth 48h	Cycloheximide cs	Shiga inhibitor	NS1 function inh
CC(=O)c1ccc(C(=O)NC2CC(C)(C)Cc3c2cnn3-c2ccccc2)cc1 (stereo not given)	nt	?	i	19	i	i
O=C(NCC(c1ccco1)N1CCc2ccccc2C1)c1ccccc1 (stereo not given)	nt	i	i	nt	nt	nt
CCc1c(C)sc(NC(=O)C2CCCO2)c1C#N (stereo not given)	i	i	i	17	i	i
COc1ccc(NC(=O)N2CC[C@@]3(CCCN(C(=O)c4ccco4)C3)C2)cc1	i	nt	nt	nt	nt	nt
COc1ccc(-c2onc(C)c2-c2cnn(-c3ccccc3)c2)c(O)c1	i	i	11.7µM	i	i	nt
CC(C)N(Cc1nccn1C)C(=O)c1ccc2oc(Cc3ccccc3)nc2c1	i	i	?	i	i	i
Cc1cccc(Oc2ccc(N)cc2)c1	i	i	nt	31.3	i	i

Assay outcomes (PubChem)
